A short description of assay [1]: viability loss in pontine glioma line – cell-based, SU-DIPG-XVII, MIPE5.0, CellTiter-Glo, qHTS, dose response (AID 1347060; cut-off not given, nearly all actives have AC50 up to about 26 µM;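 for AC50: cells exposed to compound for 48 hours before viability readout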). The following applies: CellTiter-Glo ATP luminescence.
Assay [2] is described as follows: viability loss in pontine glioma line – cell-based, SU-DIPG-XIII, MIPE4.0, CellTiter-Glo, qHTS, dose response (AID 1347061; cut-off not given, nearly all actives have AC50 up to about 37 µM;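 note: cells exposed to compound for 48 hours before readout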). The settings on record: CellTiter-Glo ATP luminescence. (ATP-based viability assays read luminescence as a measure of living cells.)
Assay [3] is described as follows: viability loss in pontine glioma line – cell-based, JHH-DIPG-1, MIPE4.0, CellTiter-Glo, qHTS, dose response (AID 1347062; cut-off not given, nearly all actives have AC50 up to about 27 µM;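 for AC50: cells exposed to compound for two days before readout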). The settings on record: JHH-DIPG-1 viability, CellTiter-Glo ATP luminescence.
The nature of assay [4]: viability loss in pontine glioma line – cell-based, SU-DIPG-IV, MIPE4.0, CellTiter-Glo, qHTS, dose response (AID 1347063; cut-off not given, nearly all actives have AC50 up to about 30 µM;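 note: compound exposure lasted 48 hours before the viability readout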). The following applies: CellTiter-Glo ATP luminescence.
Assay [5] in a line: viability loss in pontine glioma line – cell-based, SU-DIPG-XIII, MIPE5.0, CellTiter-Glo, qHTS, dose response (AID 1347064; cut-off not given, nearly all actives have AC50 up to about 23 µM;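 for AC50: cells exposed to compound for 48 hours before the viability read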). The following applies: CellTiter-Glo ATP luminescence.
Assay [6] is described as follows: growth inhibition of DIPG cells – cell-based, MIPE5.0 library, qHTS (AID 1347068; cut-off not given, nearly all actives have IC50 up to about 30 µM). The following applies: SU-DIPG-XXV viability. (In general: qHTS replaces the single test concentration by a dilution series.)
Assay [7] in a line: viability loss with induced miR-34 in A549 – imaging, A549 dox-inducible miR-34, nuclei and caspase counts, primary screen (AID 1347080;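 active = compounds whose cell count with miR-34 switched on is under 0.7 times the count with it off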). The settings on record: A549 miR-34 inducible, Hoechst nuclei count, 48 h.
Assay [8] is described as follows: compounds altering HSF1 focus formation in cells – imaging, Selleck Cancer Library (AID 1347162; in the data active = plate-normalised HSF1 focus index below about 0.46). The following applies: human cells, HSF1 nuclear foci imaging, at 10 µM; SSMD: measured here: HSF1 foci SSMD mean; cell count: measured here: cell number; plate-normalised HSF1 focus index: stronger effect = lower value.
Assay [9] is described as follows: MELAS cybrid and Rieske KO viability enhancers – cell-based, MELAS cybrids, Rieske KO mouse fibroblasts, CellTiter-Glo, primary screen (AID 1508586;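 active = mean z-score across replicates of 1.96 or higher in either the MELAS or the Rieske mutant cell line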;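 note: z relative to plate mean and SD of compound and empty wells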). The settings on record: low glucose.
A short description of assay [10]: drug combination growth inhibition, ovarian cancer – cell-based, oncology-focused library, rucaparib conditional, profiling panel (AID 1508598). The settings on record: patient-derived ovarian cancer cells, CellTiter-Glo viability, 144 h, stronger effect = lower value.
A short description of assay [11]: growth inhibition of DIPG cells – cell-based, MIPE4.0 library, CellTiter-Glo luminescence, qHTS (AID 1347066; cut-off not given, nearly all actives have AC50 up to about 30 µM;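 note: cells exposed to compound for 48 hours before readout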). The settings on record: SU-DIPG-VI viability, CellTiter-Glo ATP luminescence.
Assay [12] can be described thus: JHH-DIPG-1 glioma cell viability, MIPE5.0 library, CellTiter-Glo luminescence, qHTS (AID 1347067; cut-off not given, nearly all actives have AC50 up to about 26 µM;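 note: cells exposed to compound for 48 hours before readout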). The following applies: JHH-DIPG-1 glioma viability, CellTiter-Glo ATP luminescence.
Assay [13] can be described thus: viability loss in pontine glioma line – cell-based, SU-DIPG-XXV, MIPE5.0, CellTiter-Glo, qHTS, dose response (AID 1347065; cut-off not given, nearly all actives have AC50 up to about 26 µM;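 note: cells exposed to compound for 48 hours before ATP readout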). The settings on record: CellTiter-Glo ATP luminescence.
[14] abbreviates: stronger effect = lower value, cell number ratio, induced over uninduced.
[15] abbreviates: measured here: relative caspase fold change +Dox/-Dox.
Setting [16] is: measured here: total cells with miR-34 induction, stronger effect = lower value.
Where [17] appears, read: measured here: total cells without miR-34 induction.
Where [18] appears, read: MELAS cybrid survival, CellTiter-Glo 48 h, stronger effect = higher value.
Setting [19] is: Rieske KO mouse fibroblast survival, CellTiter-Glo 72 h.

Data on four molecules can be found in PubChem BioAssay.

Several values for one entry are separate records, joined by “and”; a condition that tells them apart may be missing. Equal values may be shown once. Inconclusive results are not listed. Activity calls are given as the source filed them.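 Rule for the calls, unless noted: active = normalized viability below 100% at a tested concentration; inactive = the rest.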

What is called viability is a read-out of living cells in per cent, often relative to untreated cells. By AC50 is commonly meant the concentration at which the activity in the assay is half-maximal.

For the molecule `CNC(=O)c1ccc(C)c(-n2c(C)cc(OCc3ccc(F)cc3F)c(Br)c2=O)c1`, the result in assay [1], in [2], in assay [3], in assay [4], in assay [5] and in assay [6] was inactive. Also, the fold change in assay [7] (setting [14]) is 0.88 (inactive); in assay [7] (setting [15]), 0.999. Moreover, the cell count stood at 7360 in assay [7] (setting [16]), 8370 in [7] (setting [17]) and 7630 in assay [8]. Also, the SSMD in assay [8] stood at 3.49. Further, the plate-normalised HSF1 focus index in assay [8] is 1.22 (inactive). The z-score is -0.398 (inactive) in [9] (setting [18]) and -1.25 in [9] (setting [19]). Also, the viability in [10] (at 0.000305 µM, OCI-C5x cells, with rucaparib 10 µM, 100% = cells with rucaparib alone) is 104% (inactive); in assay [10] (at 0.000305 µM, OCI-C5x cells, without rucaparib) it was 124% (inactive); in assay [10] (at 0.000305 µM, OCI-P5x cells, with rucaparib 20 µM, 100% = cells with rucaparib alone), 115% (inactive); in assay [10] (at 0.000305 µM, OCI-P5x cells, without rucaparib), 115% (inactive); in [10] (at 0.00122 µM, OCI-C5x cells, with rucaparib 10 µM, 100% = cells with rucaparib alone), 110% (inactive); in [10] (at 0.00122 µM, OCI-C5x cells, without rucaparib) it was 124% (inactive). For the same molecule, the viability is 107% (inactive) in assay [10] (at 0.00122 µM, OCI-P5x cells, with rucaparib 20 µM, 100% = cells with rucaparib alone); 105% (inactive) in assay [10] (at 0.00122 µM, OCI-P5x cells, without rucaparib); 105% (inactive) in assay [10] (at 0.00488 µM, OCI-C5x cells, with rucaparib 10 µM, 100% = cells with rucaparib alone); 102% (inactive) in assay [10] (at 0.00488 µM, OCI-C5x cells, without rucaparib); 112% (inactive) in assay [10] (at 0.00488 µM, OCI-P5x cells, with rucaparib 20 µM, 100% = cells with rucaparib alone); 111% (inactive) in assay [10] (at 0.00488 µM, OCI-P5x cells, without rucaparib). The viability was 97.8% (active) in assay [10] (at 0.0195 µM, OCI-C5x cells, with rucaparib 10 µM, 100% = cells with rucaparib alone); 113% (inactive) in [10] (at 0.0195 µM, OCI-C5x cells, without rucaparib); 114% (inactive) in assay [10] (at 0.0195 µM, OCI-P5x cells, with rucaparib 20 µM, 100% = cells with rucaparib alone); 107% (inactive) in assay [10] (at 0.0195 µM, OCI-P5x cells, without rucaparib); 101% (inactive) in assay [10] (at 0.0781 µM, OCI-C5x cells, with rucaparib 10 µM, 100% = cells with rucaparib alone); 106% (inactive) in [10] (at 0.0781 µM, OCI-C5x cells, without rucaparib). For the same molecule, the viability was 108% (inactive) in assay [10] (at 0.0781 µM, OCI-P5x cells, with rucaparib 20 µM, 100% = cells with rucaparib alone); 108% (inactive) in assay [10] (at 0.0781 µM, OCI-P5x cells, without rucaparib); 90.4% (active) in [10] (at 0.313 µM, OCI-C5x cells, with rucaparib 10 µM, 100% = cells with rucaparib alone); 119% (inactive) in assay [10] (at 0.313 µM, OCI-C5x cells, without rucaparib); 112% (inactive) in [10] (at 0.313 µM, OCI-P5x cells, with rucaparib 20 µM, 100% = cells with rucaparib alone); 112% (inactive) in assay [10] (at 0.313 µM, OCI-P5x cells, without rucaparib). Further, the viability in assay [10] (at 1.25 µM, OCI-C5x cells, with rucaparib 10 µM, 100% = cells with rucaparib alone) is 91.7% (active); in assay [10] (at 1.25 µM, OCI-C5x cells, without rucaparib), 112% (inactive); in [10] (at 1.25 µM, OCI-P5x cells, with rucaparib 20 µM, 100% = cells with rucaparib alone), 110% (inactive); in assay [10] (at 1.25 µM, OCI-P5x cells, without rucaparib) it was 108% (inactive); in assay [10] (at 5 µM, OCI-C5x cells, with rucaparib 10 µM, 100% = cells with rucaparib alone), 123% (inactive); in assay [10] (at 5 µM, OCI-C5x cells, without rucaparib), 129% (inactive). Further, the viability in assay [10] (at 5 µM, OCI-P5x cells, with rucaparib 20 µM, 100% = cells with rucaparib alone) was 110% (inactive); in [10] (at 5 µM, OCI-P5x cells, without rucaparib), 105% (inactive).
`c1cc(OCCN2CCCCC2)cc(-c2n[nH]c3ccc(-c4ncn[nH]4)cc23)c1`: the outcome in assay [1], in [2], in assay [3], in assay [4], in assay [5] and in assay [11] was inactive. Also, the call in [12] and in assay [6] was inactive.
Consider `CC(C)Oc1cc(Nc2nc(N[C@@H](C)c3ccc(F)cn3)ncc2Cl)[nH]n1`, for which the AC50 is 1.05 µM (active) in assay [1]; 11.8 µM (active) in assay [2]; 10.5 µM (active) in [3]; 6.62 µM (active) in assay [4]; 1.18 µM (active) in assay [5]; 0.742 µM (active) in assay [13]. In assay [12], the AC50 was 5.9 µM (active). In assay [8], this molecule displayed an SSMD of -0.66. In assay [8], the cell count worked out at 6860. Also, in [8], the plate-normalised HSF1 focus index was 0.979 (inactive).
On to `CO[C@H]1/C=C/O[C@@]2(C)Oc3c(C)c(O)c4c(O)c(c(/C=N/N5CCN(C)CC5)c(O)c4c3C2=O)NC(=O)/C(C)=C\C=C\[C@H](C)[C@H](O)[C@@H](C)[C@@H](O)[C@@H](C)[C@H](OC(C)=O)[C@@H]1C`, for which the call in assay [1], in assay [2], in assay [3], in [4] and in [12] was inactive. Further, the AC50 in [5] was 20.9 µM (active). In addition, the fold change in assay [7] (setting [14]) was 0.839 (inactive) and 0.889 (inactive); in [7] (setting [15]), 1.31 and 1.13. The cell count in [7] (setting [16]) was 9030 and 9880; in assay [7] (setting [17]), 10800 and 11100. Also, the z-score in assay [9] (setting [18]) is 1.76 (inactive) and 0.859 (inactive); in assay [9] (setting [19]) it was -0.112 and -0.159.
